Assay outcomes as filed in PubChem.
HCV inh: HCV inhibition | Huh7.5.1 HCVcc-Cre infection, luciferase reporter, 44 h | Potency, µM (doses to about 41.8 µM), without a hit: at the highest dose activity change, negative = inhibition, usual class: inhibitors | 3.4% of 340,000 active | AID 651820; active = well fitted inhibition curve with a large enough effect; inconclusive = small, poorly fitted or top-dose-only effect, or another doubt; inactive = no such curve, though single readings can be large or run the other way; also: potency is read from the fitted curve at half-maximal effect
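A cell-based infection assay in which seeded cells (1,000 per well) receive test compound after 4 h, are inoculated with HCVcc-Cre at approximately 0.5 moi, and are incubated 44 h before luminescence detection.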
FMDV antiviral: antivirals against foot and mouth disease virus; FMDV antiviral cell-based qHTS; Potency, µM (doses to about 57.9 µM), inactives show at the top dose activity change, negative = inhibition, hits mostly inhibitors; 1.2% of 410,000 active; AID 1159524; calls by dose curve; tested in HEK293T cells; also: read-out not given here; potency is read from the fitted curve at half-maximal effect; nearly all actives have a fitted effect of over 45% in size
VACV Venus inh: vaccinia inhibition (Venus reporter); Vaccinia virus Venus reporter expression, fluorescence; Potency, µM (series often up to 36.5 µM), without a hit: at the highest dose activity change, negative = inhibition, hits mostly inhibitors; 0.46% of 330,000 active; AID 720580; calls by dose curve; tested in A549 cells; also: potency is read from the fitted curve at half-maximal effect; nearly all actives have a fitted effect of over 30% in size
HCMV inh: blocks human cytomegalovirus replication. HFF cells, HCMV-luciferase reporter, 72 h; active compounds read low. activity change, negative = inhibition, % at 57.5 µM. 4.5% of 410,000 active; in the data active = activity change below about -60%; inconclusive = no clear call, values can overlap the other calls; inactive = above about -39%
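Two compound doses tested in HFFs infected with HCMV-luciferase, MOI 1 PFU/cell, 72 h at 37C. Lysate luminescence read with OneGlo; data normalized against buffer-only and 10uM Salinomycin inhibitor controls.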
VACV mCherry inh: inhibitors of vaccinia virus infection (mCherry reporter signal) | Vaccinia virus mCherry reporter infection, fluorescence | Potency, µM (top dose mostly 36.5 µM), for inactives: top-dose activity change, negative = inhibition, most hits filed as inhibitors | 0.63% of 310,000 active; calls by dose curve; tested in A549 cells; also: potency is read from the fitted curve at half-maximal effect; nearly all actives have a fitted effect of over 35% in size
* = called active by the depositor; i = inactive; ? = inconclusive; · = no result given; ! = repeats disagree; [ ] = dose if it differs, or a comment. Sampled rows, rich in hits. Any-hit rate of the full collection: about 7.3%. % is scaled to controls: 0 for no effect and ±100 for the full control effect.

SMILES	HCV inh	FMDV antiviral	VACV Venus inh	HCMV inh	VACV mCherry inh
Cc1ccc(Oc2nc(-c3ccccc3)ncc2S(=O)(=O)c2ccc(C)cc2)cc1	5.62µM*	0.0%	-4.4%	69.0	·
COc1ccc(C(c2nnnn2Cc2ccccc2)N2CCC(n3c(=O)[nH]c4ccccc43)CC2)cc1 (stereo unspecified)	·	-21.5%	-25.1%	-65.3*	-28.3%
COC(=O)c1cc(=O)c(O)c2c(O)c(O)ccc2c1	·	-10.0%	0.0%	·	-2.1%
CC1(C(=O)Nc2ccc(Cl)c(Cl)c2)CCN1Cc1ccccc1OC(F)F (stereo unspecified)	·	31.6µM*	-24.1%	121.8	i
Cc1cccc(CCNC(=O)c2nn(C)c3c2CSc2ccccc2-3)c1	·	-3.6%	-2.6%	-28.2	-10.5%
Cc1nc(SCC(=O)Nc2c(C)n(C)n(-c3ccccc3)c2=O)c2cnn(-c3ccccc3)c2n1	25.1µM*	?	·	57.3	·
Cc1cccc(CN2CCN(C(=O)CCl)CC2)c1	?	35.5µM*	-9.0%	-34.2	i
CCc1ccc(NC(=O)N2CC(C)Oc3ccc(C)cc32)cc1 (stereo unspecified)	·	13.2%	-13.2%	-17.6	-3.6%
CCCCCCn1c(CN2CCCCC2C)nc2c1c(=O)n(C)c(=O)n2C (stereo unspecified)	25.1µM*	·	-29.2%	17.0	?
Cc1ccc(-c2c(C(=O)N(C)Cc3ccccc3)oc(=O)c3ccccc23)cc1	0.3%	-1.5%	-13.6%	-65.2*!	-12.7%
COc1ccc(/C=C2\CCc3ccccc3C2=O)cc1OC	-0.3%	15.3%	?	?	7.94µM*
C[C@@H]1C[C@H]2[C@@H]3CCC4=CC(=O)C=C[C@]4(C)[C@@]3(Cl)[C@@H](O)C[C@]2(C)[C@@]1(OC(=O)c1ccco1)C(=O)CCl	-22.3%	?	?	-73.5*	?
Cc1nc2ccccc2n1CCc1nc2c3ccccc3nc(SCc3ccccc3F)n2n1	·	0.0%	-9.1%	6.9	-9.1%
CC(=O)Nc1ccc(S(=O)(=O)NCC2CCC(C(=O)NCc3ccccc3Cl)CC2)cc1 (stereo unspecified)	·	27.5%	-1.5%	0.0	-5.0%
CCOC(=O)C1=C[C@@H](C(C)(C)C)N(S(=O)(=O)c2ccccc2C)[C@H]1c1ccc(Cl)cc1	·	?	0.4%	-76.7*	4.1%
O=C(c1cccc(Cl)c1)N1CCCC(Cn2cc(C(=O)N3CCCC3)nn2)C1 (stereo unspecified)	·	13.9%	0.0%	·	-4.1%
CCOC(=O)c1cc(C)n(CC2CCC(C(=O)Nc3ccc(Cl)cc3)CC2)c1C (stereo unspecified)	·	?	-21.6%[7.34 µM]	-79.5*	-22.8%[7.34 µM]
C=C(CCC(=O)c1ccccc1)C(=O)c1ccccc1	?	?	?	-81.3*	-17.1%
CN(C)c1ccc(CNS(=O)(=O)c2ccc3[nH]c4c(c3c2)CCCCC4)cc1	·	3.0%	-8.4%	-64.9*	-14.8%
COc1ccc(-n2nc3c(N4CCC(C(=O)NCCc5ccccc5C)CC4)nnc(C)c3c2C)cc1	?	-27.7%	-22.8%	·	-0.6%
O=C(OCc1ccco1)c1ccc2c(c1)N(Cc1ccc([N+](=O)[O-])cc1)C(=O)c1ccccc1S2	·	-19.5%	2.9%	13.8	-13.9%
CCC1CN(CCC(=O)N2CCCN(C(=O)c3ccco3)CC2)Cc2cc(OC)ccc2O1 (stereo unspecified)	·	-10.9%	1.3%	·	-14.3%
COc1ccccc1CNC(=O)c1ccc(-c2nc(CS(=O)c3ccc(C)cc3)c(C)o2)cc1 (stereo unspecified)	·	?	-15.8%	-0.5	-24.7%
Cc1ccc(S(=O)(=O)c2nnn3c2nc(NC2CCCCC2)c2sccc23)cc1C	·	-10.0%	?	-91.6*	?
Cc1ccc(Oc2nc3c(c(=O)n(Cc4ccccc4Cl)c(=O)n3C)n2C)cc1C	·	-15.3%	?	10.6	?
SMILES	HCV inh	FMDV antiviral	VACV Venus inh	HCMV inh	VACV mCherry inh
O=C1C=CC(=O)C(C2=C3C(=O)N(CCc4ccccc4)CC(=O)N3CCC2)=C1	?	?	-0.4%	-99.1*	-12.0%
Cc1ccc(-c2c3c(=O)n(C)c(=O)n(C)c3c3c(C)nc4ccccc4n23)cc1	·	-11.5%	5.1%	0.0	-4.7%
CN1CC(O)C2=CC(=O)C(=O)C=C21 (stereo unspecified)	·	-16.2%	-10.3%	·	-2.4%
CC(=O)Oc1ccc2nonc2c1OC(C)=O	·	·	12.0%	·	26.1%
O=C(CCCOc1ccc(Cl)cc1Cl)Nc1ccccn1	?	13.0%	-3.0%	-2.1	-1.3%
CCc1sc(C(=O)Nc2nc(-c3ccccn3)cs2)cc1C	17.8µM*	11.6%	-19.3%	·	?
Cc1cc(-n2c(SCc3ccccc3F)nc3n[nH]c(C)c3c2=N)ccc1Cl	10µM*	?	-22.2%	-33.6	-17.1%
O=[N+]([O-])c1ccc(CN2CCN(c3ncccn3)CC2)cc1	4.9%	-13.2%	·	?	·
CC(C)(C)c1ccc(C(=O)N2CCC(c3nc4ccccc4o3)CC2)cc1	·	9.5%	-19.7%	-10.7	-17.0%
COc1ccc(Nc2ncnc3c2cnn3-c2ccccc2)cc1OC	?	10.0%	?	?	-12.6%
CCOC(=O)C1=C(O)/C(=C/c2cn(CC(=O)N3CCCC3)c3ccccc23)SC1=Nc1ccccc1	11.2µM*	8.91µM*	18.6%	·	-11.9%
CCCCC(CC)CNC(=O)CN1C(=O)CSc2ccc(S(=O)(=O)N3CCOCC3)cc21 (stereo unspecified)	·	6.7%	-12.7%	-4.5	-13.7%
COc1cc(C(=O)NC2CCN(C)CC2)ccc1Nc1ncc2c(n1)N(CCc1ccccc1)CCC(=O)N2C	-48.5%	0.0%	?	-77.6*	?
N#Cc1nc(/C=C/c2ccc(F)cc2)oc1N1CCCCCC1	·	-6.3%	-8.8%	-18.9	-25.0%
CCOc1ccc(-n2c(SCC(=O)Nc3ccc(CC)cc3)nc3n[nH]c(C)c3c2=N)cc1	-28.3%	-11.9%	?	-22.8	-29.9%
Cc1ccc(-c2[nH]ncc2CNCc2ccc(CN(C)C)cc2)cc1	·	·	-15.1%	·	-16.6%
CC(NC(=O)CSc1nc(-c2cccc(Cl)c2)nc2cc(=O)[nH]n12)c1nc2ccccc2n1C (stereo unspecified)	·	-19.1%	-0.8%	10.1	-0.9%
O=C(Nc1ccc(N2CCOCC2)cc1)c1ccc(COc2ccccc2)cc1	?	-27.0%	-11.7%	-73.5*	-26.8%
O=C(N/N=C/c1ccc([N+](=O)[O-])s1)c1ccccc1Br	11.2µM*	·	11.2µM*	-77.4*	?
Cc1cccc(Nc2nnc(SCC(=O)Nc3cccc(S(=O)(=O)N4CCCCC4)c3)s2)c1	12.6µM*	0.0%	-28.0%	-8.2	-2.7%
O=C(NCCN1CCN(c2ccc([N+](=O)[O-])cc2)CC1)NCc1ccccc1	-13.9%	-20.6%	·	-93.9*	·
O=C1C(c2nnnn2-c2ccc(F)cc2)N(C2CC2)C(=O)N1c1ccccc1 (stereo unspecified)	·	·	·	-5.8	·
CCOC(=O)C1=C[C@@H](C(C)(C)C)N(S(=O)(=O)c2ccc(C)cc2)[C@H]1c1ccc(Cl)c(Cl)c1	·	?	-5.5%	-87.7*	i
CC(=O)NCCNc1ncnc2ccc(-c3ccc(C(=O)N(C)C)cc3)cc12	·	-6.6%	0.0%	·	10.9%
